# The supplement of paper PMC3334620
# Over roughly 33,000 sequences, “E-score (-0.5 to 0.5)” has its median near -0.056; the highest 2% begin near 0.38. Only a selection was taken, and the highest values are over-represented in it overall.
# Target: Stb4 (UniProt P50104)
# Test: PBM E-score (8-mer binding enrichment) (E-score (-0.5 to 0.5)); higher = stronger / more preferred TF binding
# Conditions: protein concentration: 200 nM; construct: GST-DNA-binding domain
# Summary of the method: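 GST-tagged yeast TFs (full-length or DNA-binding domain) were made by PURExpress in vitro transcription/translation and applied at about 100-200 nM to universal all-10-mer Agilent arrays. The arrays were made double-stranded by primer extension, on fresh or once-stripped slides. Bound protein was detected with fluorescent anti-GST, and scans were normalised with masliner. Each ungapped eight-base word, pooled with its reverse complement, received an E-score (modified Wilcoxon-Mann-Whitney statistic) from the Universal PBM Analysis Suite.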
# Chain of UniProt P50104 (P50104 whole entry): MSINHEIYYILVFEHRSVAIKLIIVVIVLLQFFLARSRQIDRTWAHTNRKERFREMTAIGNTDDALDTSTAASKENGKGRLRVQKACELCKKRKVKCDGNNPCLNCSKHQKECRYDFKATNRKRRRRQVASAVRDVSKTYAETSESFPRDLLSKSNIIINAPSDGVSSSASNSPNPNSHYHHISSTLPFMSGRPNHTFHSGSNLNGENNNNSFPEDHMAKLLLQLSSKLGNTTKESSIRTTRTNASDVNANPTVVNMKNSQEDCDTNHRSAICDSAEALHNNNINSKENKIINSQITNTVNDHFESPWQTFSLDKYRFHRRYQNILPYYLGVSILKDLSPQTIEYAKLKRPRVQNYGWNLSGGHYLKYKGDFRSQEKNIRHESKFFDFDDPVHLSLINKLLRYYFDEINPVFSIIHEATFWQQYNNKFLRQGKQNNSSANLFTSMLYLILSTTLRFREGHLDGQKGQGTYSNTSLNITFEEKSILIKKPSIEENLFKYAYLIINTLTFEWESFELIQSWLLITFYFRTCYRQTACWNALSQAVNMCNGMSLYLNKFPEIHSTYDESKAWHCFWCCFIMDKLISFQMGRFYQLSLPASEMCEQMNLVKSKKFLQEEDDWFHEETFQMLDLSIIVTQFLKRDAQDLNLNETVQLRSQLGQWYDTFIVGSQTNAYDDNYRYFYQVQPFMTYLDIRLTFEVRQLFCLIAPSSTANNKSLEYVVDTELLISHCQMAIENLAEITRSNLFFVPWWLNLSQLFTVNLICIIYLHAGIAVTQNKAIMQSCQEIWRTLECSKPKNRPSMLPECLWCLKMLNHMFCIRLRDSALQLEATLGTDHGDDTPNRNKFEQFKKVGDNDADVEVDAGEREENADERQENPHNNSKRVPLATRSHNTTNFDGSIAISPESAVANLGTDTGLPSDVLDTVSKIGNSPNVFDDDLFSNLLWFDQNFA
row,Sequence,PBM E-score
1,AAGTTCCT,-0.00611
2,TCCGAAGA,0.458
3,AGTGATAG,-0.33
4,AAGGGCAA,0.158
5,AGCCGGAA,0.395
6,ATTGCCGA,0.451
7,CCCGGAGC,0.32
8,CATCCGAA,0.476
9,ATGCCGAC,0.333
10,ATCGGTAA,0.336
11,CCGGGGAC,0.157
12,CCAAAGTA,0.0417
13,AGGCTCTA,-0.08
14,CGGAAACA,0.427
15,GTCTCGGA,0.442
16,ATTCTGCG,-0.0218
17,ACGAGATA,-0.184
18,CTCCGAAG,0.413
19,CGGATGAG,0.369
20,TTCCAGAA,-0.0529
21,ACTCCTTA,-0.0987
22,CGTTCCAG,-0.0906

row,Sequence,PBM E-score
1,CTCCGACC,0.315
2,GGGAAGCA,0.0636
3,GATCCCAC,-0.00608
4,CCCGGAAA,0.39
5,ACTCCGAT,0.242
6,CTGCGAAC,-0.298
7,TATTCGGA,0.426
8,CGCTGAAC,0.00896
9,ATATCCTA,-0.0944
10,GGATCGAA,0.214
11,ACATCGAC,-0.0835
12,CGGAAGGC,0.373
13,AGCTTCGA,-0.189
14,CGGGGCCA,0.22
15,CGTTCCGC,0.412
16,CCGGAAAG,0.366
17,CACGCCAG,-0.0642
18,GGCGGAAC,0.356
19,GTGATGGA,-0.00596
20,AGTCGGCC,0.168
21,AGCCCCAC,-0.0851
22,CGGGATAG,0.191

row,Sequence,PBM E-score
1,ATTCCCGA,0.451
2,ATCCGGCG,0.368
3,AACTTCTC,0.0267
4,ACGAATCC,0.009
5,CACATCCG,0.425
6,AGCTCGAC,-0.0952
7,AAGCCGGA,0.355
8,ACAAGAAC,0.101
9,CGTGGGGC,-0.121
10,ACCGAAAA,0.337
11,ACCACCAA,0.031
12,CGTATGGA,-0.0248
13,GAGAAGAA,0.0753
14,CCTAGGGC,-0.153
15,TCTCCGCA,0.147
16,AGAAAGGG,-0.138
17,ATGCTCGG,0.404
18,GTCTCGTA,-0.115
19,CGCGAAAG,-0.185
20,AATACCCT,0.0669
21,CCGGTCCC,0.282
22,ACCTCGGA,0.463

row,Sequence,PBM E-score
1,GCGAGTCC,-0.0651
2,CACGAGGG,-0.0631
3,CCTCGGCC,0.313
4,CAACTAGA,-0.182
5,AGGAGAAC,-0.179
6,GGCGAACC,-0.0255
7,GCGGTAAA,0.188
8,CACTTGGA,-0.087
9,AGGATCAC,-0.249
10,ATAAGTAG,-0.157
11,ACTAAGCG,-0.0604
12,ACTCCGAA,0.385
13,GGGGTAAC,-0.122
14,TAGAGATA,-0.0379
15,CGTTCAGC,-0.00077
16,GCGAATCC,-0.0095
17,GCGTCGGA,0.449
18,TATTCGAA,-0.2
19,CGGCGGAA,0.408
20,AATCCGCG,0.127
21,GATGCCGC,0.0124
22,ACTATCCT,-0.0638

row,Sequence,PBM E-score
1,ACGGAAGG,0.313
2,CCGAATTA,0.363
3,CCCTCGGA,0.464
4,CGCGGATA,0.4
5,AATGCCGG,0.313
6,CCGGGTCA,0.276
7,ACAGCTTC,0.0141
8,ACTCGGCA,0.428
9,CTGAGAGC,-0.138
10,AACTGGAA,-0.0984
11,AGCTCGCG,-5e-05
12,CATATCCC,0.0584
13,AATTCCGG,0.358
14,ATCTCGGG,0.449
15,CATCCCGC,0.122
16,AAGGCCTA,-0.225
17,ACTCGTAA,0.0295
18,AACGGAAC,0.348
19,AGGATCGA,0.00545
20,ACCGAGGT,0.392
